The values that follow come from PubChem BioAssay (NCATS).

Test [1] addresses T1, Tyrosine-protein phosphatase non-receptor type substrate 1 (Homo sapiens) + Leukocyte surface antigen CD47 (Homo sapiens) (UniProt P78324+Q08722). The test is described as follows: CD47-SIRPalpha protein protein interaction - HTRF assay qHTS validation (AID 1347058; active = well fitted curve in the direction sought with a large enough effect in the signal ratio, not every such curve was filed as active; the % refers to the signal ratio; also: series mostly up to about 38 µM). The essentials: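 TR-FRET read (Ch1/Ch2 ratio) of soluble extracellular CD47 and Avi-biotinylated SIRPalpha domains in PBS pH 7.4 with 0.05% IGEPAL; 7-point compound titration. Sequential 30 min room-temperature steps; non-biotinylated SIRPalpha as control inhibitor.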
A general note: Time-resolved FRET reads energy transfer from a long-lived donor to a nearby acceptor.

Test [2] concerns the target T1, Tyrosine-protein phosphatase non-receptor type substrate 1 (Homo sapiens) + Leukocyte surface antigen CD47 (Homo sapiens). The test is described as follows: CD47-SIRPalpha protein protein interaction - Alpha assay qHTS validation (AID 1347059).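 Also: bead proximity luminescence from CD47 binding SIRPalpha after compound preincubation with SIRPalpha.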 Put shortly:
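Soluble extracellular domains: Avi-tag biotinylated SIRPalpha (25 nM) preincubated 30 min RT with compound, then 6His-CD47 (12.5 nM) 30 min; Ni-NTA acceptor and streptavidin donor beads (10 ug/mL) 30 min, AlphaScreen read. PBS pH 7.4, 0.05% IGEPAL.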
(In general: In qHTS, concentration-response curves come from the screen itself.)

Test [3] is described as follows: qHTS of pediatric cancer cell lines to identify multiple opportunities for drug repurposing: Primary screen for TC32 cells (AID 1347089). Also: nearly all actives have a fitted effect of over 60% in size. The essentials:
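In the primary qHTS, MIPE compounds were tested at 11 concentrations (0.78 nM to 46 µM) and NPC compounds at 8 (0.59 nM to 46 µM) on TC32 cells for 48 h. CellTiter-Glo luminescence gave viability.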

Test [4] in a line: qHTS of pediatric cancer cell lines to identify multiple opportunities for drug repurposing: Primary screen for DAOY cells (AID 1347090). Also: series mostly up to about 46 µM; nearly all actives have a fitted effect of over 55% in size. Put shortly: (§1)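 Eight- or eleven-point concentration series, 48 h treatment at 37 degrees C in growth media; readout CellTiter-Glo luminescence. Potency and efficacy were taken from the concentration-response curves.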
The nature of test [5]: qHTS of pediatric cancer cell lines to identify multiple opportunities for drug repurposing: Primary screen for SK-N-MC cells (AID 1347093). Also: potency is read from the fitted curve at half-maximal effect. Put shortly: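 Metabolically active cells were quantified by ATP-dependent luminescence (CellTiter-Glo, 15 min at room temperature) following 48 h treatment. Cells had been plated at 500-1,000 per well and settled for 5 h beforehand.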

A short description of test [6]: qHTS of pediatric cancer cell lines to identify multiple opportunities for drug repurposing: Primary screen for NB-EBc1 cells (AID 1347095). Put shortly:
(§2)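 500-1,000 cells/well; 5 h pre-incubation 37 °C/5% CO2; compound pinned; 48 h; CellTiter-Glo, 15 min RT; luminescence. MIPE 11-pt from 0.78 nM, NPC 8-pt from 0.59 nM final. Bortezomib 2.3 µM final as positive control.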

Test [7] in a line: qHTS of pediatric cancer cell lines to identify multiple opportunities for drug repurposing: Primary screen for Saos-2 cells (AID 1347097). Also: nearly all actives have a fitted effect of over 40% in size. The essentials: as §2
Test [8] in a line: qHTS of pediatric cancer cell lines to identify multiple opportunities for drug repurposing: Primary screen for SK-N-SH cells (AID 1347098).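 Also: DMSO served as neutral control and bortezomib at 2.3 µM as positive control; nearly all actives have a fitted effect of over 65% in size.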 Put shortly:
(§3)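 Cells (500-1,000/well) rested 5 h, then received compounds for 48 h; metabolically active cells were measured by CellTiter-Glo luminescence. Final concentrations spanned up to 46 µM (MIPE, 11-point) or 0.59 nM-46 µM (NPC, 8-point) in primary screens, 11-point in follow-ups.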

Test [9] can be described thus: qHTS of pediatric cancer cell lines to identify multiple opportunities for drug repurposing: Primary screen for NB1643 cells (AID 1347099). Also: nearly all actives have a fitted effect of over 50% in size. The essentials: as §2
The nature of test [10]: qHTS of pediatric cancer cell lines to identify multiple opportunities for drug repurposing: Primary screen for LAN-5 cells (AID 1347100). Put shortly: (§4)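 Cells (500-1,000/well) in growth media were settled 5 h at 37 degrees C, then given compounds for 48 h. Viability was read as CellTiter-Glo luminescence. Primary runs used MIPE at 11 points (0.78 nM-46 µM) and NPC at 8 points (0.59 nM-46 µM); follow-ups used 11 points.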

Test [11] can be described thus: qHTS of pediatric cancer cell lines to identify multiple opportunities for drug repurposing: Primary screen for BT-12 cells (AID 1347101). Also: nearly all actives have a fitted effect of over 25% in size. The essentials:
as §3

A short description of test [12]: qHTS of pediatric cancer cell lines to identify multiple opportunities for drug repurposing: Primary screen for Rh18 cells (AID 1347102). Also: nearly all actives have a fitted effect of over 65% in size. The essentials:
as §4

The nature of test [13]: qHTS of pediatric cancer cell lines to identify multiple opportunities for drug repurposing: Primary screen for RD cells (AID 1347104). Also: nearly all actives have a fitted effect of over 55% in size. Put shortly:
as §2

Test [14] in a line: qHTS of pediatric cancer cell lines to identify multiple opportunities for drug repurposing: Primary screen for MG 63 (6-TG R) cells (AID 1347105). Also: nearly all actives have a fitted effect of over 50% in size. Put shortly:
as §2

Test [15] in a line: qHTS of pediatric cancer cell lines to identify multiple opportunities for drug repurposing: Primary screen for SJ-GBM2 cells (AID 1347091). Also: potency is read from the fitted curve at half-maximal effect. Put shortly: as §1
A short description of test [16]: qHTS of pediatric cancer cell lines to identify multiple opportunities for drug repurposing: Primary screen for BT-37 cells (AID 1347094). Also: series mostly up to about 57 µM. Put shortly: as §2
The nature of test [17]: qHTS of pediatric cancer cell lines to identify multiple opportunities for drug repurposing: Primary screen for U-2 OS cells (AID 1347096). Also: nearly all actives have a fitted effect of over 50% in size. The essentials: as §4
Test [18] is described as follows: qHTS of pediatric cancer cell lines to identify multiple opportunities for drug repurposing: Primary screen for OHS-50 cells (AID 1347103). Also: nearly all actives have a fitted effect of over 40% in size. Put shortly: as §3
Test [19] has as its target Parathyroid hormone/parathyroid hormone-related peptide receptor (Homo sapiens) (UniProt Q03431). The test is described as follows: qHTS for PTHR1 Agonists: Optimization Screen against the NCGC LOPAC library (AID 1347079).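 Also: GloSensor cAMP luminescence in HEK-293 GP2 cells expressing human PTHR1 with IBMX.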 The essentials: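 Compounds were tested across a qHTS titration. PTHR1-expressing GP2 cells report cAMP rises via GloSensor luminescence after 1 hr compound exposure at 37C with IBMX present.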

Test [20] is described as follows: qHTS of pediatric cancer cell lines to identify multiple opportunities for drug repurposing: Primary screen for A673 cells (AID 1347092). Also: nearly all actives have a fitted effect of over 45% in size. Also: potency is read from the fitted curve at half-maximal effect. Put shortly:
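48 h compound exposure, A673, 500-1,000 cells/well, 37 degrees C/5% CO2. MIPE: 11-point, 0.78 nM-46 µM; NPC: 8-point, 0.59 nM-46 µM (final). Readout CellTiter-Glo luminescence after 15 min RT.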

The structures appear in SMILES notation. Values without a mark were called inactive. Results filed as inconclusive are left out. Activity calls are given as the source filed them. Unless noted, calls follow the shape of the dose curve; as a rule, active = well fitted curve in the direction sought with a large enough effect; inconclusive = small, poorly fitted or top-dose-only effect, or another doubt; inactive = no such curve, though single readings can be large; an effect the other way counts as inactive or inconclusive.

T1 sequence (P78324 whole entry, looked up, the tested form may be a part): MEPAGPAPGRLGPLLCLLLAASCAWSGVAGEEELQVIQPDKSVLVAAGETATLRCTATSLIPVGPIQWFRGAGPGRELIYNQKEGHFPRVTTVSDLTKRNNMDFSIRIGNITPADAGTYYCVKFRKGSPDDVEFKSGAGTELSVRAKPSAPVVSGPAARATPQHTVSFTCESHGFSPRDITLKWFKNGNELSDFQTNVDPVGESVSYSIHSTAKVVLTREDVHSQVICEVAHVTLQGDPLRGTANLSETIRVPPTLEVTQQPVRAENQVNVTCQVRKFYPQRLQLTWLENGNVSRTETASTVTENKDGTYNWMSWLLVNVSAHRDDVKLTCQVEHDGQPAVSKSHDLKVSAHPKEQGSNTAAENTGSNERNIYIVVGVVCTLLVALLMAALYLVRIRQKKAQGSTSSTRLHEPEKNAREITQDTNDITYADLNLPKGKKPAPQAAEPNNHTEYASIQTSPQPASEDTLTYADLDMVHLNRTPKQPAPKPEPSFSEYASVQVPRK
T1 sequence (Q08722 whole entry, looked up, the tested form may be a part): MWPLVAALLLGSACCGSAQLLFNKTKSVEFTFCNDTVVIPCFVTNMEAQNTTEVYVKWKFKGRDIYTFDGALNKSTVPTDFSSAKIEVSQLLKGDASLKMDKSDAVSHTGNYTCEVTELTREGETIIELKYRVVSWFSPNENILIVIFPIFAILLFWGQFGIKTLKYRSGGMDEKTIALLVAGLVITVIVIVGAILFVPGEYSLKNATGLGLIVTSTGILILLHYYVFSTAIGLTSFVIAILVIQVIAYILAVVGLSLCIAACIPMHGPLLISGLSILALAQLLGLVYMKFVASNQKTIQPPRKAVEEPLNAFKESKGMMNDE
Parathyroid hormone/parathyroid hormone-related peptide receptor (Homo sapiens), sequence (Q03431 whole entry, looked up): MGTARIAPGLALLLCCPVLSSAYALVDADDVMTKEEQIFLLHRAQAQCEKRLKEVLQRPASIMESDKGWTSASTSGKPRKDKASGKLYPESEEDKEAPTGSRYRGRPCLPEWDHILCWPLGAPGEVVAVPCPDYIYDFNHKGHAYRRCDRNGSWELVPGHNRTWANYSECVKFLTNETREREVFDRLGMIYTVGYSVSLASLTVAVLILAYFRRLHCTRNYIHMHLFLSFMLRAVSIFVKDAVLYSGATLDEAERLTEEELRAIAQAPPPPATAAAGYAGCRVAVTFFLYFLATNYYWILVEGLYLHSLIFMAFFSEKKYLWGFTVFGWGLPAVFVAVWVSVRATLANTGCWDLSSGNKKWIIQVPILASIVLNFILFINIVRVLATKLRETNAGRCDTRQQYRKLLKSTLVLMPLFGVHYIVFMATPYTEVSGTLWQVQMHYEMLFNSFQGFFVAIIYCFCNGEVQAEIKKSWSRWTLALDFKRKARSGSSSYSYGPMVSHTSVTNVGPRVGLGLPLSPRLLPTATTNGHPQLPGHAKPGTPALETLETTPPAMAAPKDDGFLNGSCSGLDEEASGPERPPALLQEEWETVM

For `CCOC(=O)C1=C(O)C(=O)N(Cc2ccccc2)C1`, in test [1], the result was inactive. Besides, the Potency result in [2], in test [3], in test [4], in [5], in [6] and in test [7] was “inactive” throughout. For the same compound, the Potency result in test [8], in test [9], in [10], in test [11], in [12] and in [13] was “inactive” in each case. For the same compound, the Potency result in test [14] was “inactive”.

Consider `COc1ccc2cc([C@H](C)C(=O)O)ccc2c1`, for which the outcome in [1] was inactive. Moreover, the Potency result in test [2], in [3], in test [4], in test [15], in [5] and in test [16] was “inactive” throughout. The Potency result in test [6], in test [17], in test [7], in [8], in test [9] and in [10] was “inactive” each time. Further, the Potency result in [11], in [12], in [18], in test [13] and in test [14] was “inactive” throughout.

Regarding `C[C@@H](N)C1CCC(C(=O)Nc2ccncc2)CC1` (stereo partly drawn), the outcome in [1] and in test [19] was inactive. The Potency entry in [2], in test [3], in test [4], in test [16], in test [6] and in [17] was “inactive” in each case. The Potency entry in test [9], in test [10], in [11], in test [12], in [13] and in test [14] was “inactive” throughout. In addition, in [15], the Potency is 7.43 µM (active).

As for `O=c1c(O)c(-c2cc(O)c(O)c(O)c2)oc2cc(O)cc(O)c12`, the Potency entry in test [2], in test [3], in test [4], in [15], in test [17] and in [9] was “inactive” in each case. The Potency entry in test [10], in test [11], in [12] and in [13] was “inactive” in each case. For the same compound, in test [19], the compound was called inactive.

For the compound `c1cnc2cc3c(cc2n1)C1CNCC3C1`, in test [1], the result was inactive. The Potency entry in test [2], in test [3], in test [4], in test [16], in test [17] and in [7] was “inactive” each time. The Potency entry in test [11], in test [12], in [18], in test [13] and in [14] was “inactive” throughout. The Potency in [5] was 4.69 µM (active).

On to `CC1(C)C(=O)N(CCN2CCC(C(=O)c3ccc(F)cc3)CC2)c2ccccc21`, for which the Potency entry in test [2], in [3], in test [16], in test [17], in test [7] and in test [10] was “inactive” each time. Besides, the Potency entry in test [12], in test [18] and in [13] was “inactive” throughout. Besides, in test [19], the compound was classed as inactive. In addition, in [5], the Potency was 10.5 µM (active).

For `Cc1cc(O)c2c(c1)C(=O)c1cc(O)cc(O)c1C2=O`, the Potency result in test [2], in test [3], in test [20], in test [16], in test [17] and in [7] was “inactive” throughout. Further, the Potency result in test [8], in [10], in test [11], in test [12], in [18] and in [13] was “inactive” in each case. Besides, the Potency entry in test [14] is “inactive”. In test [19], the outcome was inactive.

For `O=C1NC(=O)C(c2ccccc2[N+](=O)[O-])=C1Nc1ccc(O)c(Cl)c1`, the Potency entry in test [2], in test [3], in test [4], in test [16], in [6] and in test [7] was “inactive” throughout. Also, the Potency result in test [11], in [12] and in [13] was “inactive” in each case. Moreover, the outcome in test [19] was inactive. Also, the Potency in test [20] was 5.9 µM (active); in test [5] it was 0.118 µM (active).
